Test results taken from PubChem BioAssay (Tox21).
Several values for one entry are separate records, joined by “and”; a condition that tells them apart may be missing. Equal entries are not always repeated. Where a structure was tested more than once in an assay, its records may differ in their call. Activity calls are given as the source filed them. A call without a number means that no potency is given here. Unless noted, the call rests on the fitted dose curve; in most records, active means well fitted curve in the direction sought with a large enough effect in the repeat runs; inconclusive means weak or mixed curves; inactive means no such curve, though single readings can be large; an effect the other way counts as inactive or inconclusive.

Columns and labels:
[1] = qHTS assay to identify small molecule antagonists of the glucocorticoid receptor (GR) signaling pathway - cell viability counter screen (AID 720693); further: nearly all actives have a fitted effect of over 55% in size; further: potency means the concentration at half of the fitted maximal effect
[2] = qHTS assay for identifying genotoxic compounds that show differential cytotoxicity against isogenic chicken DT40 cell lines with known DNA damage response pathways - wild type cell line (AID 743012); further: nearly all actives have a fitted effect of over 60% in size; further: potency means the concentration at half of the fitted maximal effect
Outline: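 Endpoint: CellTiter-Glo luminescence, 30 min RT. Cells: wild type DT40, 300/well. Exposure: compounds in DMSO, 40 h, 37 C/5% CO2, after ~0.5 h pre-incubation.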

[3] = qHTS assay for identifying genotoxic compounds that show differential cytotoxicity against isogenic chicken DT40 cell lines with known DNA damage response pathways - Rev3 mutant cell line (AID 743014); further: nearly all actives have a fitted effect of over 55% in size; further: potency means the concentration at half of the fitted maximal effect
[4] = qHTS assay for identifying genotoxic compounds that show differential cytotoxicity against isogenic chicken DT40 cell lines with known DNA damage response pathways - Rad54/Ku70 mutant cell line (AID 743015); further: nearly all actives have a fitted effect of over 60% in size; further: potency means the concentration at half of the fitted maximal effect
[5] = qHTS assay to identify small molecule antagonists of the androgen receptor (AR) signaling pathway - cell viability counter screen (AID 743033; further: nearly all actives have a fitted effect of over 45% in size; further: potency means the concentration at half of the fitted maximal effect)
[6] = qHTS assay to identify small molecule antagonists of the androgen receptor (AR) signaling pathway using the MDA cell line - cell viability counter screen (AID 743041; further: nearly all actives have a fitted effect of over 45% in size)
Outline: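 Using the breast carcinoma line MDA-kb2 AR-luc, test chemicals were co-incubated with R1881 for 16 h; CellTiter-Fluor reagent, added at 15.5 h, provided a fluorescence measure of live cells.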

[7] = qHTS assay to identify small molecule antagonists of the thyroid receptor (TR) signaling pathway (AID 743065); further: nearly all actives have a fitted effect of over 55% in size; further: potency means the concentration at half of the fitted maximal effect
Outline: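 Antagonism measured as loss of luciferase signal in GH3 cells stably carrying a TRE-luciferase reporter, co-treated with compound and T3 (1 nM final) for 23.5 h at 37 C. Viability was read in the same well by CellTiter-Fluor.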

[8] = tested on: thyroid hormone receptor (rat, GH3 cells); assay: qHTS assay to identify small molecule agonists of the thyroid receptor (TR) signaling pathway (AID 743066; calls by dose curve; further: potency means the concentration at half of the fitted maximal effect)
[9] = qHTS assay to identify small molecule antagonists of the estrogen receptor alpha (ER-alpha) signaling pathway using the BG1 cell line - cell viability counter screen (AID 743081);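 further: compound given together with 17beta-estradiol as the ER stimulus; nearly all actives have a fitted effect of over 45% in size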
Aromatase (Homo sapiens) = Aromatase (Homo sapiens) (UniProt P11511); assay: qHTS assay to identify aromatase inhibitors (AID 743083); further: nearly all actives have a fitted effect of over 55% in size; further: potency means the concentration at half of the fitted maximal effect
Chain of Aromatase (Homo sapiens) (P11511 whole entry, looked up): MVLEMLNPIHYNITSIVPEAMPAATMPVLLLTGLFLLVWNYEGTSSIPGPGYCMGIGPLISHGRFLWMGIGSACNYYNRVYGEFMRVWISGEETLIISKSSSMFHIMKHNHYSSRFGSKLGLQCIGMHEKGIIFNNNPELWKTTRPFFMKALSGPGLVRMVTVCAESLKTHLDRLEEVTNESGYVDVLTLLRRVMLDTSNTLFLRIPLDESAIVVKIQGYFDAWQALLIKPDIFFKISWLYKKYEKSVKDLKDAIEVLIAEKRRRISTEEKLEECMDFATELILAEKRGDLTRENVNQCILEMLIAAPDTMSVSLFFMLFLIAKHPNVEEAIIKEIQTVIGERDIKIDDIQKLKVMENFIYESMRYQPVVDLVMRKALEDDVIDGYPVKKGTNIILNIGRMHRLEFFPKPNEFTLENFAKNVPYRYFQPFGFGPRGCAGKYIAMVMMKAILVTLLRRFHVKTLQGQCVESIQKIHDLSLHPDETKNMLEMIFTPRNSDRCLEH

[10] = qHTS assay to identify small molecule antagonists of the estrogen receptor alpha (ER-alpha) signaling pathway - cell viability counter screen (AID 743074; calls by dose curve; further: nearly all actives have a fitted effect of over 45% in size)
[11] = target: Estrogen receptor (Homo sapiens) (UniProt P03372); assay: qHTS assay to identify small molecule agonists of the estrogen receptor alpha (ER-alpha) signaling pathway (AID 743075; calls by dose curve)
Chain of Estrogen receptor (Homo sapiens) (P03372 whole entry, looked up): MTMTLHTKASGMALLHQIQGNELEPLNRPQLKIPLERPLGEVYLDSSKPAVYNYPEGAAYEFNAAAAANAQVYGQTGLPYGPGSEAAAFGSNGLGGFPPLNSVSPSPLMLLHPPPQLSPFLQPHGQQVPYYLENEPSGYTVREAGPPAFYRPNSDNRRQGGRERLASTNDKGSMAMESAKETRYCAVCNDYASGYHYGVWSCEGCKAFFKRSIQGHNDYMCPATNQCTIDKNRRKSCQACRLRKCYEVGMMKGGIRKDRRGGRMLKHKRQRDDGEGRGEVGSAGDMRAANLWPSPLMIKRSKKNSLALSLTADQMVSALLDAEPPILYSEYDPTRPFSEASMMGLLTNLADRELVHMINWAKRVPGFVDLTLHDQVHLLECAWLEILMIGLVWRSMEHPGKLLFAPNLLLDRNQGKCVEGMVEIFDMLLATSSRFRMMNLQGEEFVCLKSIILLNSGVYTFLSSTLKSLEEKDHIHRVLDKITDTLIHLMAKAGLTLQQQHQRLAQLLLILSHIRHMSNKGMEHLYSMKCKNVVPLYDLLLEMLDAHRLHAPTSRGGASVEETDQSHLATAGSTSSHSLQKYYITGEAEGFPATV

[12] = target: Estrogen receptor (Homo sapiens) (UniProt P03372); assay: qHTS assay to identify small molecule agonists of the estrogen receptor alpha (ER-alpha) signaling pathway using the BG1 cell line (AID 743079); further: nearly all actives have a fitted effect of over 20% in size; further: potency means the concentration at half of the fitted maximal effect
[13] = qHTS assay to identify small molecule antagonists of the estrogen receptor alpha (ER-alpha) signaling pathway using the BG1 cell line (AID 743080; calls by dose curve;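 further: BG1 cells stimulated with 17beta-estradiol alongside compound; nearly all actives have a fitted effect of over 25% in size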; further: potency means the concentration at half of the fitted maximal effect)
Outline: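 Luciferase inhibition measured with ONE-Glo after 30 min at RT in BG1Luc4E2 cells given test compounds and 17beta-estradiol for 21.5 h at 37 C; CellTiter-Fluor viability read in the same wells beforehand.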

[14] = target: Estrogen receptor (Homo sapiens) (UniProt P03372); assay: qHTS assay to identify small molecule antagonists of the estrogen receptor alpha (ER-alpha) signaling pathway (AID 743069; active means well fitted curve in the direction sought with a large enough effect in the signal ratio in the repeat runs, not every such curve was filed as active; inconclusive means weak or mixed curves, or effect the other way; inactive means no such curve, though single readings can be large or run the other way; the % refers to the signal ratio; further: potency means the concentration at half of the fitted maximal effect)
Outline: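 Fluorescence intensity from a beta-lactamase FRET substrate served as the read-out. Cells: HEK293 with stably integrated ER-alpha-UAS-bla reporter. Agonist 17beta-estradiol was co-added with compounds; incubation 18 hr at 37C, substrate 2 hr at room temperature.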

[15] = qHTS assay to identify small molecule antagonists of the thyroid receptor (TR) signaling pathway - cell viability counter screen (AID 743064); further: nearly all actives have a fitted effect of over 50% in size; further: potency means the concentration at half of the fitted maximal effect
Outline: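 GH3.TRE-Luc cells, 4 h pre-plating; cpd + T3 1 nM final; 37 °C 23.5 h; CellTiter-Fluor 30 min; fluorescence read.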

[16] = target: Androgen receptor (Homo sapiens) (UniProt P10275); assay: qHTS assay to identify small molecule agonists of the androgen receptor (AR) signaling pathway using the MDA cell line (AID 743040; further: nearly all actives have a fitted effect of over 20% in size); details: MDA-kb2 AR-luc cells, MMTV luciferase, 16 h; activity change: at 70.3 µM (top of the series), stronger effect = higher value
Chain of Androgen receptor (Homo sapiens) (P10275 whole entry, looked up): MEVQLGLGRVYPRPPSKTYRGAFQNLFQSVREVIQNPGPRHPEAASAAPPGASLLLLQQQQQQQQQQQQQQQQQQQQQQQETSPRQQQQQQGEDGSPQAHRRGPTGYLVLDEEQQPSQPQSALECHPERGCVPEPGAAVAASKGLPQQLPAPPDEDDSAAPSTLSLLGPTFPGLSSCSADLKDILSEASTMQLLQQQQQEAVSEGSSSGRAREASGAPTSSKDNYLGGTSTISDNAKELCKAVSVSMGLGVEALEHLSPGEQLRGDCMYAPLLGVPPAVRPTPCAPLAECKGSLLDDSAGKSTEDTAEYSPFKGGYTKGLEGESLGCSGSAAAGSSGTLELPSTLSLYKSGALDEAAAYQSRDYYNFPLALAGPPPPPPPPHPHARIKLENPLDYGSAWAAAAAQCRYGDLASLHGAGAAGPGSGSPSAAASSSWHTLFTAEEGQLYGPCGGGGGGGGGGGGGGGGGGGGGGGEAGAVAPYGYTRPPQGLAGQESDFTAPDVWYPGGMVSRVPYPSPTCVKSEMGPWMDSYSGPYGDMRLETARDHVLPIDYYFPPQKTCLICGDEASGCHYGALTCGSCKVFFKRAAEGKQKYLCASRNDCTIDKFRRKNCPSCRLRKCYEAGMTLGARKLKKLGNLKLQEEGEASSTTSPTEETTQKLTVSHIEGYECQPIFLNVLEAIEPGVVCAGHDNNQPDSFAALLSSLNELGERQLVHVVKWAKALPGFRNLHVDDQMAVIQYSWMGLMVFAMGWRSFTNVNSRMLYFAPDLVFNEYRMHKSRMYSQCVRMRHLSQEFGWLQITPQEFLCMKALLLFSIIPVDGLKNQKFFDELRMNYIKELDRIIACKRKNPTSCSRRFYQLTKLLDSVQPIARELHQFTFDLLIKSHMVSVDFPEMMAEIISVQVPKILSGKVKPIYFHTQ
Outline: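 Stable MMTV-luciferase reporter in MDA-kb2 cells; note the promoter carries GR as well as AR response elements. 16 h compound treatment, 37C, 0% CO2; ONE-Glo luminescence endpoint.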

[17] = target: Androgen receptor (Homo sapiens) (UniProt P10275); assay: qHTS assay to identify small molecule antagonists of the androgen receptor (AR) signaling pathway using the MDA cell line (AID 743042; further: nearly all actives have a fitted effect of over 55% in size)
Outline: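 Antagonist mode: compounds plus R1881 agonist added to MDA-kb2 AR-luc cells, incubated 16 h at 37C. Luciferase reporter luminescence quantified, with multiplexed CellTiter-Fluor readout for cell viability.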

Structure (SMILES)	Potency [1]	Potency [2]	Potency [3]	Potency [4]	Potency [5]	Potency [6]	Potency [7]	Potency [8]	Potency [9]	Potency (Aromatase (Homo sapiens))	Potency [10]	Potency [11]	Potency [12]	Potency [13]	Potency [14]	Potency [15]	Potency [16]	Potency [17]
Oc1cc(Cl)ccc1Cl	inactive	inactive	inactive	inactive	inactive	inactive	inactive	inactive	inactive	inactive	–	–	–	–	–	–	–	–
CN(C)c1ccc(C(=O)c2ccc(N(C)C)cc2)cc1	inactive	1.52 µM (active) and 1.37 µM (active)	762 nM (active) and 969 nM (active)	1.35 µM (active) and 1.37 µM (active)	inactive	inactive	5.39 µM (active) and 1.09 µM (active)	inactive	inactive	inactive	inactive	–	–	–	–	–	–	–
O=c1oc2ccccc2c(O)c1C(CC(O)c1ccc(-c2ccc(Br)cc2)cc1)c1ccccc1 (configuration not stated)	23.9 µM (active) and 46.3 µM (active)	inactive	inactive	–	inactive	inactive	29.8 µM (active) and 57.9 µM (active)	inactive	inactive	inactive	inactive	inactive	inactive	inactive	–	–	–	–
NNC(=S)NN	inactive	61.1 µM (active)	54.5 µM (active)	43.3 µM (active)	inactive	inactive	inactive	inactive and 61.1 µM (active)	inactive	inactive	inactive	inactive	inactive	inactive	inactive	–	–	–
Oc1ccc(-c2ccccc2)cc1	inactive	inactive	60.3 µM (active)	inactive	inactive	inactive	–	inactive	inactive	inactive	inactive	–	–	–	inactive	–	–	–
O=Cc1ccco1	inactive	inactive	inactive	inactive	inactive	inactive	inactive	inactive	inactive	inactive	inactive	–	–	–	–	–	–	–
Nc1ccc(-c2ccc(N)c(N)c2)cc1N	inactive	60.9 µM (active) and 9.69 µM (active)	60.9 µM (active) and 12.2 µM (active)	68.4 µM (active) and 12.2 µM (active)	inactive	–	–	–	inactive	6.09 µM (active) and inactive	inactive	–	–	–	–	–	–	–
Nc1ccc(Cl)c(Cl)c1	–	inactive	inactive	inactive	inactive	inactive	inactive	inactive	inactive	inactive	inactive	–	–	–	–	inactive	–	–
CCOc1cc(Oc2ccc(C(F)(F)F)cc2Cl)ccc1[N+](=O)[O-]	–	54.5 µM (active)	inactive	54.5 µM (active)	inactive	inactive	–	inactive	inactive	inactive	inactive	inactive	–	31 µM (active)	inactive	–	–	–
Cc1cc(Cl)ccc1OCCCC(=O)O	–	inactive	inactive	inactive	inactive	inactive	inactive	inactive	inactive	inactive	–	–	–	–	–	inactive	inactive	inactive
NC(=S)Nc1ccccc1	–	inactive	inactive	inactive	inactive	inactive	inactive	inactive	inactive	inactive	inactive	inactive	inactive	inactive	inactive	–	–	–
COP(=S)(OC)Oc1ccc([N+](=O)[O-])cc1	–	–	–	–	inactive	inactive	inactive	inactive	inactive	inactive	inactive	inactive	48.6 µM (active) and inactive	inactive	inactive	inactive	–	–
Oc1c(Cl)c(Cl)c(Cl)c(Cl)c1Cl	–	–	inactive	–	21.4 µM (active)	inactive	8.46 µM (active) and 27.2 µM (active)	inactive	inactive	inactive	–	inactive	–	59.9 µM (active) and 27.2 µM (active)	8.54 µM [inconclusive] (active)	26.8 µM (active)	–	–
CCOC(=S)S	–	24.3 µM (active) and 16.3 µM (active)	21.7 µM (active) and 16.3 µM (active)	24.3 µM (active) and 16.3 µM (active)	13.8 µM (active) and 8.26 µM (active)	–	51.7 µM (active)	inactive	inactive	68.6 µM (active) and 58 µM (active)	inactive	–	–	–	–	inactive	–	–
CC(O)CCO (configuration not stated)	–	inactive	inactive and 68.6 µM (active)	inactive	inactive	inactive	inactive	inactive	inactive	inactive	inactive	–	–	–	–	inactive	–	–
